Screening results from PubChem.
CDC25B CDK2 inh: human CDC25B-CDK2/CyclinA binding inhibition; P30305+P24941; HTRF CDC25B-CDK2/CyclinA binding, anti-His/anti-Flag; active compounds read high; z-score (concentration not given with the values); hit rate 0.72% among 94,000; AID 1259370; in the data active = z-score above about 3.2
HIV TAR-Tat: HIV-1 TAR-Tat binding disruption. HIV-1 TAR RNA, Tat peptide displacement FRET; active compounds read high. z-score (no concentration beside the values). hit rate 0.6% among 100,000; active = z-score of 3 or more in at least 2 runs
An asterisk follows results filed as active; . = not tested or not shown. In the library only some 0.86% were active in any assay of this set; here they are far more common.

SMILES	CDC25B CDK2 inh	HIV TAR-Tat
COc1ccc(-c2nc3c(c(=O)[nH]2)Cc2cc(Br)cc(OC)c2O3)cc1OC	-0.88	12.7*
COC(=O)C1=NOC2C(=O)N(c3ccc(Cl)cc3)C(=O)C12 (configuration not stated)	-1.18	0.33
Cc1cc(C)nc(SCCS(=O)(=O)Cc2ccc(Cl)cc2)n1	-1.79	.
Cc1cc2nc(CSCc3ccco3)cc(=O)n2o1	0.09	0.4
CC(Sc1nc2c(c(=O)[nH]1)CCCC2)C(=O)Nc1ccc(F)cc1 (configuration not stated)	-1.13	0.31
OCC(O)Cn1c(SCCOc2ccc(Cl)cc2)nc2ccccc21 (configuration not stated)	0.27	1.08
CC(C)Cn1cc(NC(=O)NCCCN(C)C2CCCCC2)c2ccccc2c1=O	2.82	1.48
CC1CCc2nn(CC(=O)NCCCN3CCCCC3C)cc2C1 (configuration not stated)	0.57	.
Cc1c(C(=O)O)sc2ncnc(Nc3ccc(F)c(Cl)c3)c12	.	20.2*
O=c1ccc(-c2ccc(S(=O)(=O)Nc3ccc(Cl)cc3F)o2)n[nH]1	.	2.11
Cc1c(NC(=O)Nc2ccccc2Cl)sc2nc3n(c(=O)c12)CCC(C)CC3 (configuration not stated)	-2.5	0.25
Cc1ccc(CNC(=O)c2cnc3scc(C)n3c2=O)o1	.	1.15
CC1(C)OC(=O)C(=Cc2ccc(OCc3ccc(F)cc3)c([N+](=O)[O-])c2)C(=O)O1	-1.62	.
COCCNc1ncnc2c1oc1nc3c(cc12)COC(C)(C)C3	.	-0.71
Cc1noc(/C=C/c2cccs2)c1S(=O)(=O)N1CCC(C(=O)N2CCCC2)CC1	.	1.33
CN(Cc1ccccc1)c1nnc(NC(=O)NCc2ccccc2)s1	-1.3	7.97*
Cc1c(C(=O)NCCCN2CC(C)CC(C)C2)sc2nc3n(c(=O)c12)CCCCC3 (configuration not stated)	.	0.61
C=Cc1c(C)/c2[n-]/c1=C\c1[n-]c(c(CC)c1C)/C=c1\[n-]c3c(c1C)C(=O)C(C(=O)[O-])C=3c1[n-]c(c(C)c1CCC(=O)[O-])\C=2.[Cu].[Na+].[Na+] (configuration not stated)	.	23.1*
CCOC(=O)C1=C(C)Nc2nc(SC)nn2C1c1ccc(Cl)cc1 (configuration not stated)	-1.25	0.95
Cc1csc(NC(=O)Cn2cc(S(=O)(=O)N3CCCC3)c(S(=O)(=O)N3CCCC3)c2)n1	.	4.37
N#Cc1c(NC(=O)C2CC(=O)OC23CCCCC3)sc2c1CCCCC2 (configuration not stated)	-0.05	0.83
O=C1C=C(NCc2ccco2)CC(c2ccccc2)C1 (configuration not stated)	-1.2	0.24
O=C(NC1COc2ccccc2C1)N1CCCC1 (configuration not stated)	.	1.35
COC(=O)c1sccc1NC(=O)N1CCCC1c1cccs1 (configuration not stated)	-1.6	0.15
CCc1noc2nc(C)nc(N3CCCC(C(=O)NC4CC4)C3)c12 (configuration not stated)	.	3.72
SMILES	CDC25B CDK2 inh	HIV TAR-Tat
COc1ccc(C(C)=O)cc1CO/N=C1\CSCc2ccccc21	10.9	.
COc1ccc(C2CC(=O)N3CN(Cc4ccccc4)CSC3=C2C#N)c(OC)c1 (configuration not stated)	4.54*	1.1
CCn1cc(C(=O)N2CCc3ccccc3C2)c(=O)c2cc(S(=O)(=O)N3CCC(C)CC3)ccc21	14.9*	0.58
O=C(NCC1CCCO1)c1cccc(N2C(=O)CCS2(=O)=O)c1 (configuration not stated)	-1.27	1.47
Cc1cc2n(n1)CCCN2C(=O)CCC(=O)NCCC(C)C	.	1.78
COc1cc(C2c3c(-c4cc(C)ccc4O)n[nH]c3C(=O)N2CCCOC(C)C)ccc1O (configuration not stated)	0.26	1.8
Cc1nnc(SC2CCN(S(=O)(=O)c3ccc4c(c3)OCCO4)CC2)s1	-1.02	-2.05
CCOc1ccc2ncc(S(=O)(=O)c3ccccc3)c(N3CCCCC3)c2c1	-0.61	-0.35
CCOC(=O)c1cnn(-c2ccccc2)c1NC(=O)CSc1nc2ccccc2s1	19.4*	.
COc1ccc(C2CC(=O)N3CN(c4ccc(C)c(C)c4)CSC3=C2C#N)c(OC)c1 (configuration not stated)	3.69*	-1.36
CCCCN1C(=O)c2ccc(-c3ccco3)n2CC1(C)C(=O)NC1CCC(C)CC1 (configuration not stated)	.	-0.05
CC(C)(C)C(=O)Nc1cccc(-c2nnco2)c1	-1.83	.
Cc1ccc(CNC(=O)C2=Cc3sc(C)c(C)c3CS2)cc1	.	0.81
COc1ccc(Br)cc1C1CC(=O)N2CN(Cc3ccccc3)CSC2=C1C#N (configuration not stated)	3.18*	-1.1
COC(=O)c1cnn2c3c(cnc12)CCCCC3	-1.7	0.14
Oc1cc2c(cc1O)C1c3ccc(O)c(O)c3OCC1(O)C2 (configuration not stated)	.	28.5*
